The whole screen tested about 400,000 compounds, of which about 2,100 (0.53%) were called active. Inconclusive results (about 14%) are left out. How the calls were made is not given here. The sample as a whole holds a higher share of actives than the screen did.

In the assay the target is Ataxin-2 (Homo sapiens) (UniProt Q99700). Put plainly: qHTS for Inhibitors of ATXN expression. The class given is functional.
Sequence of Ataxin-2 (Homo sapiens) (Q99700 whole entry): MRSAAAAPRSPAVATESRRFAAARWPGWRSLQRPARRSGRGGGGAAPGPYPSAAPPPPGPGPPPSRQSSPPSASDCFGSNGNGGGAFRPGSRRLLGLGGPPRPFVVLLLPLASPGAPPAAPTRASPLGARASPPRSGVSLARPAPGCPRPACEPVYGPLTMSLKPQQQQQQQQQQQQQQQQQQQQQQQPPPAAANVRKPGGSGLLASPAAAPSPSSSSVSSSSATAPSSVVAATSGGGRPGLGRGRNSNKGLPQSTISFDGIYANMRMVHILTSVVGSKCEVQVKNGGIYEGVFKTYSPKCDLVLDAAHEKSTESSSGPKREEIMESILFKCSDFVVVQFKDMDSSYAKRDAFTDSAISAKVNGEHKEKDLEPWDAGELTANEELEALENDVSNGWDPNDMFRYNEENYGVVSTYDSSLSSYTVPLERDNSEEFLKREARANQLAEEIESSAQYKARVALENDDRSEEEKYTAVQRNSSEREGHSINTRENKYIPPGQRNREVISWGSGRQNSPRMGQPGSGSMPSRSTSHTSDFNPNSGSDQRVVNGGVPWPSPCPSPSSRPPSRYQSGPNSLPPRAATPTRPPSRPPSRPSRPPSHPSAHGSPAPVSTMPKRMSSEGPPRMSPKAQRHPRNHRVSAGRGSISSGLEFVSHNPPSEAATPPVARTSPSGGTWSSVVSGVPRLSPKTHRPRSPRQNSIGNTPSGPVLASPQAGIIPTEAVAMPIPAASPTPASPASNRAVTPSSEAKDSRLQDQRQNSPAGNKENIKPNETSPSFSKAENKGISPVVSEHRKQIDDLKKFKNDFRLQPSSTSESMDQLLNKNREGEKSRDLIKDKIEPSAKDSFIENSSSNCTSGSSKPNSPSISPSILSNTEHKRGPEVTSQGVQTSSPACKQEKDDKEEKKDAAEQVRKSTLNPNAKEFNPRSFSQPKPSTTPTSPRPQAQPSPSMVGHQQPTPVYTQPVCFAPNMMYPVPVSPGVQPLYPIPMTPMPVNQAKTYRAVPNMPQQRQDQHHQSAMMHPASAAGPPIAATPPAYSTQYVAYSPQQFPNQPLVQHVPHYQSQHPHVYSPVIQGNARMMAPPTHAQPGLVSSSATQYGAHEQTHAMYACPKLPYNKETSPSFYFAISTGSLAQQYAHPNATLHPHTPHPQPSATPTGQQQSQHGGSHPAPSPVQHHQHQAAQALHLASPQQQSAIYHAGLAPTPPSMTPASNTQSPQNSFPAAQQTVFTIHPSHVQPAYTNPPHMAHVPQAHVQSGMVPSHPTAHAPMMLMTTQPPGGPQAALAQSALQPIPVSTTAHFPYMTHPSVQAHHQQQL
On to `Oc1c(C(c2ccccn2)N2CCC(Cc3ccccc3)CC2)cc(Cl)c2cccnc12` (stereo unspecified), for which the Potency entry was “inactive”.

Regarding `CCn1c(=N)c(C(=O)NC2CCCCC2)cc2c(=O)n3cc(C)ccc3nc21`, the Potency result is “inactive”.

Turning to `CCOc1ccc(NC(=O)/C(=C/Nc2ccccc2)C(C)=O)cc1`, the Potency entry was “inactive”.

As to `COc1ccc(Cc2c(-c3ccco3)nc3ccc(Br)cn23)c(C)c1`, the Potency was 20 µM (active).

Take `Cc1nnc(NC(=O)CSc2cn(CCNC(=O)c3ccccc3)c3ccccc23)s1`: the Potency result was “inactive”.

Take `Cc1c(Br)c(=O)oc2c(Br)c(O)c(O)cc12`: the Potency entry is “inactive”.

Regarding `Cc1ccc(Nc2ncc(C(=O)N3CCN(c4ccc(F)cc4)CC3)c3ccccc23)cc1Cl`, the Potency result was “inactive”.

In the case of `Cc1ccccc1NC(=O)CN1C(=O)S/C(=C\c2ccc(-c3cccc(C(=O)O)c3C)o2)C1=O`, the Potency entry was “inactive”.

Take `O=C(COCc1cc(-c2ccco2)on1)NC1CCCCC1`: the Potency entry was “inactive”.

Regarding `CCc1noc(C)c1C(=O)N1CCN(c2cccc(Cl)c2)CC1`, the Potency result was “inactive”.

`CS(=O)(=O)c1nc(-c2ccccc2)cc(C(F)(F)F)n1`: the Potency was 35.5 µM (active).

As for `C=CCNC(=S)N/N=C/c1ccc(-c2ccc(OC)cc2)o1`, the Potency result is “inactive”.

Regarding `Cc1cc(Nc2cccc(Cl)c2)nc2ccc(NC(=O)c3cncc(Br)c3)cc12`, the Potency entry was “inactive”.

In the case of `CC1CC1C(=O)OCC(=O)c1c(N)n(C)c(=O)n(C)c1=O` (stereo unspecified), the Potency entry was “inactive”.

In the case of `O=C(CCc1ccccc1)NC(=S)Nc1ccccc1Br`, the Potency result was “inactive”.

In the case of `CCn1c(=N)c(C(=O)NCc2ccccc2)cc2c(=O)n3cc(C)ccc3nc21`, the Potency result is “inactive”.

As to `COc1ccc(C(=O)NCCNc2nc3c(C)cccc3cc2C#N)cc1`, the Potency entry was “inactive”.

Consider `O=C1CC2C(=O)NCCN2C(NC(=O)c2ccc(Cl)cc2)=N1` (stereo unspecified), for which the Potency entry was “inactive”.

In the case of `CCN1CCN(C(c2ccc(C(F)(F)F)cc2)c2ccc3cccnc3c2O)CC1` (stereo unspecified), the Potency result was “inactive”.

Turning to `Cc1ccc(/C=N/n2c(S)nnc2-c2ccccn2)o1`, the Potency result was “inactive”.

Consider `CN(C)c1nc(-c2cccs2)cc(C(F)(F)F)c1C#N`, for which the Potency result is “inactive”.

`COc1cc(/C=C(/C#N)C(=O)NCCCc2ccccc2)ccc1OCC(=O)O`: the Potency entry is “inactive”.

Take `Cc1ccc(S(=O)(=O)/N=C2\C=C(Nc3cccc(C(=O)O)c3)C(=O)c3ccccc32)c(C)c1`: the Potency is 28.2 µM (active).

As for `O=C(Nc1nc2n(n1)C(c1ccc(F)cc1)C=C(c1ccccc1)N2)c1ccc(Cl)cc1` (stereo unspecified), the Potency result is “inactive”.

For `CCOCCCn1c(=N)c(C(=O)NC2CCCCC2)cc2c(=O)n3ccccc3nc21`, the Potency result is “inactive”.

As to `COn1c(C)c(C)c2c3nonc3ccc21`, the Potency result was “inactive”.

On to `O=C(Cn1nc(C(F)(F)F)c2c1CCCC2)Nc1ccc(Cl)cc1`, for which the Potency was 39.8 µM (active).

As for `O=C(Nc1cc2c(=O)n(-c3ccc(Oc4ccccc4)cc3)ccc2oc1=O)c1ccccc1`, the Potency result is “inactive”.

With `O=C1c2ccccc2C(=O)c2[nH]c(O)nc21`, the Potency is 25.1 µM (active).

As to `CCOc1ccc(NCc2cccn2-c2nnc(N3CCC(C(=O)NCCCN4CCCCC4CC)CC3)s2)cc1` (stereo unspecified), the Potency was 22.4 µM (active).

With `CCn1c(/C=C/c2c[nH]c3ccccc23)nc2ccccc2c1=O`, the Potency entry was “inactive”.

With `CC(C)(C)NC(=S)N/N=C\c1ccc(-c2ccc([N+](=O)[O-])cc2)o1`, the Potency result was “inactive”.

As for `CCCc1cc(NCCOCCO)n2c(nc3ccccc32)c1C#N`, the Potency result was “inactive”.

Turning to `COC(=O)c1cc(=O)n(Cc2ccco2)/c(=N/c2ccc(F)c(Cl)c2)s1`, the Potency is 3.16 µM (active).

With `COc1ccc(C2C(C(=O)c3ccco3)=C(O)C(=O)N2c2nnc(C)s2)cc1` (stereo unspecified), the Potency result was “inactive”.

On to `CCCN(C(=O)c1cccc(S(=O)(=O)N2CCCc3ccccc32)c1)C1CCS(=O)(=O)C1` (stereo unspecified), for which the Potency result is “inactive”.

On to `CCN(Cc1ccc(NC(C)=O)cc1)CC1CCCN(CCc2cccc(F)c2)C1` (stereo unspecified), for which the Potency entry is “inactive”.

For `CN(C(=O)/C=C/c1ccc([N+](=O)[O-])s1)c1ccccc1`, the Potency is 33.6 µM (active).

Consider `CCOc1cc(/C=N/NC(=O)C(C)Sc2ccccc2)ccc1O` (stereo unspecified), for which the Potency entry was “inactive”.

With `CN(C)c1ccc(/C=N/NC(=O)c2ccccn2)cc1`, the Potency entry was “inactive”.

With `CCn1cnc2c1c(=O)n(CC(=O)NN)c(=O)n2Cc1ccccc1`, the Potency entry is “inactive”.

Take `Cc1ccc(S(=O)(=O)N2CCN(C(S)=NCc3ccc4c(c3)OCO4)CC2)cc1`: the Potency entry was “inactive”.

Take `Cc1cccc(C)c1OCC(O)CN1CCC(CN2C(=O)c3cccc4cccc(c34)C2=O)CC1` (stereo unspecified): the Potency is 25.1 µM (active).

Regarding `CCc1ccc(CN2CCN(c3ncccn3)CC2)cc1`, the Potency result was “inactive”.

With `O=C(Nc1nnc(-c2ccccc2)o1)c1ccc(Cl)cc1`, the Potency is 39.8 µM (active).

For the molecule `CCN(CC)c1ccc(/C=N/NC(=O)c2cccc(S(=O)(=O)N3CCOCC3)c2)c(O)c1`, the Potency result was “inactive”.

As to `CCOC(=O)c1cnc2ccc(C)cc2c1Nc1ccc(N(CC)CC)cc1`, the Potency was 28.2 µM (active).

For `O=C1OCCN1C(=O)[C@H]1[C@H](c2ccc(Cl)cc2)C(c2ccccc2)=NN1c1ccc(Br)cc1`, the Potency entry was “inactive”.

With `CC1C(=O)N(Cc2cn(CCC3OCCO3)nn2)CCS(=O)(=O)N1Cc1ccc(-c2ccc(Cl)c(Cl)c2)cc1` (stereo unspecified), the Potency was 31.6 µM (active).

Regarding `C(=C/c1[nH]ccc2c3ccccc3nc1-2)/c1ccc2c(c1)OCO2`, the Potency result was “inactive”.

`CCn1c(SCC(=O)Nc2cccc(C)c2)nc2nc3c(cc2c1=O)COC(C)(C)C3`: the Potency entry was “inactive”.

`COc1cc(/C=C2\CCC/C(=C\c3ccc(O)c(OC)c3)C2=O)ccc1O`: the Potency is 35.5 µM (active).

`CC1(C)OC(=O)C(/C=N\Nc2c(Cl)cc(Cl)cc2Cl)=C(O)O1`: the Potency result was “inactive”.

Turning to `CC(C)n1nc(C(=O)NNC(=O)c2ccc(OC(F)F)cc2)c2ccccc2c1=O`, the Potency entry was “inactive”.

As to `COc1cc(C(Nc2ccccn2)c2ccc3ccc(C)nc3c2O)cc(OC)c1O` (stereo unspecified), the Potency is 39.8 µM (active).

Consider `Cc1ccc2nc3c(cc(C(=O)NCCCn4ccnc4)n3C)c(=O)n2c1`, for which the Potency entry is “inactive”.

Turning to `COC(=O)C1=C(C)N(Cc2ccccc2)C(NCc2ccccc2)=N[C@H]1c1cccc(F)c1`, the Potency was 31.6 µM (active).

For `CCn1c(SCC(=O)Nc2cc(C)on2)nc2sc3c(c2c1=O)CCCC3`, the Potency is 10 µM (active).

Regarding `CSc1ccc(/C=C/C(=O)OCC(=O)N2CCc3ccccc32)cc1`, the Potency result is “inactive”.

Take `CCOC(=O)c1c(CC(C)C)csc1NC=C1C(=O)CCCC1=O`: the Potency was 39.8 µM (active).

As to `CCN(CC)Cc1c(O)ccc2cc(-c3nc4ccccc4n3C)c(=O)oc12`, the Potency result was “inactive”.

For the molecule `CCC1=Nc2cc(C(=O)N3CCC(C)CC3)ccc2Sc2ccc(C)cc21`, the Potency was 28.2 µM (active).

For `Cc1nc(CS(=O)(=O)c2ccccn2)sc1C(=O)NNC(=O)c1ccc(Cl)cc1`, the Potency entry is “inactive”.

For the molecule `COc1ccc(C)cc1NC(=O)c1cc(-c2ccccc2)nc2c1cnn2C(C)C`, the Potency entry was “inactive”.

On to `O=S(=O)(c1ccccc1)N1CCCN(S(=O)(=O)c2ccccc2)CC1`, for which the Potency result was “inactive”.

For the molecule `Cc1cc(-c2ccnc(-n3ncc(C(=O)NCC4COCCO4)c3C3CC3)n2)c(C)s1` (stereo unspecified), the Potency entry was “inactive”.

`CCOc1cc(CNCCc2ccc(S(N)(=O)=O)cc2)cc(Cl)c1OCc1ccccc1`: the Potency is 25.1 µM (active).

Regarding `O=C(COc1ccc2ccc(=O)oc2c1)OCc1ccccc1`, the Potency entry is “inactive”.

With `COc1ccccc1/C=[N+](\[O-])C1SC(=S)N(C)C1(C)C` (stereo unspecified), the Potency result is “inactive”.

As to `COc1ccc(CCNC(=O)CSc2nnnn2C)cc1OC`, the Potency result is “inactive”.

Consider `Cc1cc(/C=C2\C(=N)N3N=C(c4ccco4)SC3=NC2=O)c(C)n1Cc1ccccc1`, for which the Potency entry was “inactive”.

For the molecule `CC(C)C[C@@H](CN1CCC[C@H]1CN1C(=O)C(=O)NC[C@@H]1Cc1ccccc1)N1C[C@H](Cc2ccccc2)N(CC2CCCCC2)C(=O)C1=O`, the Potency is 35.5 µM (active).

Regarding `c1cc2c3c(cccc3c1)NC1(CCC3(CC1)Nc1cccc4cccc(c14)N3)N2`, the Potency was 35.5 µM (active).

With `CCOC(=O)COc1ccc2c(C#N)c3ccccn3c2c1`, the Potency result was “inactive”.

For the molecule `CCN(c1ccccc1)S(=O)(=O)c1ccc(NC(=O)c2nc(S(C)(=O)=O)ncc2Cl)cc1`, the Potency is 17.8 µM (active).

`CCN(CC)c1ccc(N)cc1`: the Potency was 31.6 µM (active).

Take `COc1ccc(/C=N/N(C)C2=NS(=O)(=O)c3ccccc32)cc1`: the Potency entry is “inactive”.

As for `Oc1ccccc1C1SC(c2ccccc2O)SC(c2ccccc2O)S1` (stereo unspecified), the Potency was 20 µM (active).

For the molecule `CC(=O)N(Cc1ccccn1)Cc1ccco1`, the Potency entry was “inactive”.

Take `O=S(=O)(CCSc1ccccn1)c1nc2ccccc2s1`: the Potency was 22.4 µM (active).

For `Cc1ccc(NC(=O)/C(C#N)=C/c2cc(C)n(-c3ccc(Br)cc3)c2C)cc1C`, the Potency was 35.5 µM (active).

`Oc1ccc(NCc2ccccc2OCc2ccccc2)cc1`: the Potency was 39.8 µM (active).

For `O=c1ccc2cc3c4c(c2o1)CCCN4CCC3`, the Potency entry was “inactive”.

For `COCCNC(=S)N/N=C/c1ccc2c(c1)OCCO2`, the Potency entry was “inactive”.

On to `NNC(=O)c1cc2c(ccc3ccccc32)o1`, for which the Potency result was “inactive”.

In the case of `N#Cc1c2ccc(OCC(N)=O)cc2n2ccccc12`, the Potency entry is “inactive”.

For `COc1ccc(C)cc1NCc1ccc([N+](=O)[O-])cc1`, the Potency result was “inactive”.

`CCCc1nc2c(=O)n(C)c(=O)nc-2n(C)n1`: the Potency is 8.44 µM (active).

For the molecule `CCOC(=O)N1CCC(NS(=O)(=O)c2ccc(C)cc2)CC1`, the Potency result was “inactive”.

For `O=C(CCNC(=O)Cn1cnc2ccccc2c1=O)NCC1CCCO1` (stereo unspecified), the Potency result was “inactive”.

On to `Cc1cc2n(n1)C(c1ccccc1)CC(c1ccc(Br)cc1)=N2` (stereo unspecified), for which the Potency entry is “inactive”.

For the molecule `CCOc1ccc(N2C(=O)c3[nH]nc(-c4cccs4)c3C2c2cccc(F)c2)cc1` (stereo unspecified), the Potency is 39.8 µM (active).

Turning to `O=C(NC1=NCCS1)c1cc(-c2ccc(-c3ccccc3)cc2)nc2ccccc12`, the Potency result was “inactive”.

For `COC(=O)CSc1nc(N)c2c3c(sc2n1)C(c1ccccc1)SC(c1ccccc1)C3` (stereo unspecified), the Potency is 35.5 µM (active).

For the molecule `COC(=O)c1ccc2[nH]c3cccc(/C(=C/c4ccccc4)c4ccccc4)c3c2c1`, the Potency is 39.8 µM (active).

As to `COC(=O)c1ccc(CSc2cc(C)c3cccc(C)c3n2)o1`, the Potency result was “inactive”.

On to `CCOC(=O)c1cc2c(=O)n3ccccc3nc2n(Cc2ccco2)/c1=N/C(=O)c1ccc(OC)cc1OC`, for which the Potency entry is “inactive”.

Turning to `CC1CCCC(NC(=O)c2ccc3c(SCC(=O)O)c4c(nc3c2)CCC4)C1C` (stereo unspecified), the Potency result was “inactive”.

Turning to `Cc1cc(=O)oc2cc(NS(=O)(=O)c3ccc(F)cc3)ccc12`, the Potency result is “inactive”.

Take `COc1ccc(-c2cc3ccc(O)cc3oc2=O)cc1OC`: the Potency entry was “inactive”.

As to `CCn1c(CNC(=O)c2ccc3c(c2)OCO3)nnc1SCC(=O)Nc1ccccc1F`, the Potency entry was “inactive”.

As to `COc1ccc(NC(S)=Nc2ccc3nsnc3c2)cc1`, the Potency entry was “inactive”.

For `Oc1nc(-c2ccccc2)nc2sc(-c3ccccc3)cc12`, the Potency result is “inactive”.

`O=C(NCCc1cccc(Cl)c1)c1ccc(OC2CCN(Cc3ccccn3)CC2)cc1`: the Potency is 35.5 µM (active).

On to `CCOc1ccc(S(=O)(=O)Nc2cc(S(=O)(=O)N3CCOCC3)ccc2OC)cc1`, for which the Potency result is “inactive”.

As to `O=C(CC(=O)N/N=C/c1ccc(C(=O)O)cc1)NCCc1ccccc1`, the Potency entry was “inactive”.

The record behind these values is ChEMBL document CHEMBL1201862, “PubChem BioAssay data set” (2004).
